Results as given in the supplement of paper PMC6522484.
Counter-ions that a name gives are not always drawn. ± gives the standard deviation of the averaged measurements.

Assays:
DLD1 [1] = assay: cell viability (CellTiter-Glo) relative to plate median (fraction of plate median); higher = more viable cells; settings: 10 µM, treatment time 24 h
Summary of the method: (§1)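 Kinase inhibitor library compounds were added at a final 10 µM for 24 h to colorectal cancer cells in 384-well plates, 24 h after seeding. The cells stably expressed lentiviral TCF/Wnt firefly luciferase reporters. Firefly luciferase and CellTiterGlo luminescence came from parallel plates, and each well was normalised to its plate median (webcellHTS2, additive, untransformed), averaged over two independent replicates.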

HCT116 [2] = assay: as above; settings: 10 µM; treatment time 24 h; reporter: TCF4/Wnt
Summary of the method: as §1

SW480 [3] = assay: as above; settings: 10 µM; treatment time 24 h; reporter: 7TFP
Summary of the method: as §1

DLD1 [4] = assay: TCF/Wnt firefly luciferase reporter signal relative to plate median (fraction of plate median); higher = higher Wnt reporter signal; settings: 10 µM, treatment time 24 h
Summary of the method: as §1

HCT116 [5] = assay: as above; settings: 10 µM; treatment time 24 h; reporter: TCF4/Wnt
Summary of the method: as §1

SW480 [6] = assay: as above; settings: 10 µM; treatment time 24 h; reporter: 7TFP
Summary of the method: as §1

SMILES | cell viability (DLD1 [1]; reporter: 7TFP) | cell viability (DLD1 [1]; reporter: TCF4/Wnt) | cell viability (HCT116 [2]) | cell viability (SW480 [3]) | TCF/Wnt firefly luciferase reporter signal (DLD1 [4]; reporter: 7TFP) | TCF/Wnt firefly luciferase reporter signal (DLD1 [4]; reporter: TCF4/Wnt) | TCF/Wnt firefly luciferase reporter signal (HCT116 [5]) | TCF/Wnt firefly luciferase reporter signal (SW480 [6])
O=c1cc(N2CCOCC2)oc2c(-c3ccccc3)cccc12 | 1 ± 0.092 | 1.065 ± 0.0071 | 1.11 ± 0.021 | 0.963 ± 0.033 | 1.11 ± 0.078 | 1.15 ± 0.21 | 1.62 ± 0.3 | 1.15 ± 0.05
CCn1nnc2c(N3CCOCC3)nc(-c3ccc(NC(=O)Nc4ccc(C(=O)N5CCN(C)CC5)cc4)cc3)nc21 | 1.21 ± 0.16 | 1.09 ± 0.092 | 0.683 ± 0.11 | 1.14 ± 0.028 | 0.633 ± 0.025 | 1.19 ± 0.042 | 0.59 ± 0.19 | 0.821 ± 0.054
Cc1cc(C)c(/C=C2\C(=O)Nc3ccccc32)[nH]1 [Semaxanib (SU5416)] | 0.951 ± 0.016 | 1.02 ± 0.038 | 1.2 ± 0.071 | 0.879 ± 0.028 | 1.47 ± 0.021 | 1.335 ± 0.0071 | 0.91 ± 0.11 | 1.04 ± 0.021
O=C1NC(=O)/C(=C/c2ccc(-c3ccc(F)cc3O)o2)S1 | 1.09 ± 0.092 | 1.21 ± 0.028 | 1.19 ± 0.092 | 1.04 ± 0.14 | 0.905 ± 0.13 | 1.34 ± 0.47 | 1.7 ± 0.71 | 1.41 ± 0.35
Cc1cn(-c2cc(NC(=O)c3ccc(C)c(Nc4nccc(-c5cccnc5)n4)c3)cc(C(F)(F)F)c2)cn1 [Nilotinib (AMN-107)] | 0.808 ± 0.028 | 0.935 ± 0.041 | 0.9715 ± 0.005 | 0.973 ± 0.053 | 0.873 ± 0.054 | 0.708 ± 0.12 | 0.894 ± 0.028 | 1.04 ± 0.028
Cn1cnc(N)c2ncnc1-2 [3-Methyladenine] | 1.07 ± 0.078 | 1.11 ± 0.12 | 1.13 ± 0.014 | 0.867 ± 0.1 | 1.17 ± 0.13 | 1.12 ± 0.11 | 1.03 ± 0.066 | 0.733 ± 0.24
O=C(NOCC1CC1)c1ccc(F)c(F)c1Nc1ccc(I)cc1Cl | 1.19 ± 0.028 | 1.065 ± 0.0071 | 1.11 ± 0.028 | 1.1 ± 0.11 | 1.2 ± 0.042 | 1.04 ± 0.23 | 0.9945 ± 0.0078 | 1.16 ± 0.32
Clc1ccc(Nc2nnc(Cc3ccncc3)c3ccccc23)cc1 [Vatalanib dihydrochloride (PTK787)] | 0.9675 ± 0.0021 | 0.978 ± 0.011 | 1.08 ± 0.13 | 0.925 ± 0.011 | 0.852 ± 0.038 | 0.965 ± 0.13 | 0.899 ± 0.11 | 0.957 ± 0.089
CCn1c(-c2nonc2N)nc2c(C#CC(C)(C)O)ncc(OC[C@H]3CCCNC3)c21 | 0.909 ± 0.074 | 0.954 ± 0.065 | 0.805 ± 0.0057 | 1.04 ± 0.05 | 1.05 ± 0.55 | 1.22 ± 0.26 | 1.65 ± 0.41 | 1.39 ± 0.23
C[C@@H](N)[C@H]1CC[C@H](C(=O)Nc2ccncc2)CC1 | 1.03 ± 0.05 | 1.03 ± 0.05 | 1.09 ± 0.021 | 1.045 ± 0.0071 | 1.22 ± 0.092 | 1.32 ± 0.057 | 1.53 ± 0.064 | 1.18 ± 0.057
